# Compound activity: PubChem, several laboratories
# Hits are enriched below; roughly 2.3% of the tested compounds scored in any of these assays.
# HSP90 inh: HSP90 refolding inhibition in rabbit reticulocyte lysate | luciferase refolding luminescence, 3 h | inhibition, % at 5.6 µM | 290,000 compounds, 0.91% hits | AID 1789;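 active = inhibition above the screen-wide mean plus 3 SD, computed separately per campaign, cut at about 16% in these data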;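 note: inhibitors lower the luminescence because luciferase stays unfolded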
# SENP6 inh: blocks the human protease SENP6; Recombinant SENP6 catalytic domain, aminoluciferin luminescence; inhibition, % at 10 µM; 330,000 compounds, 1.8% hits;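 active = inhibition above about 50% at the single tested dose, limit read from the data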
# LGR2 inh: inhibitors of bursicon-induced Drosophila LGR2 receptor cAMP signaling | HEK293 LGR2, CRE-luciferase, bursicon-stimulated, 4 h | inhibition, % at 9.99 µM | 380,000 compounds, 0.35% hits;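 active = drop in luminescence signal, shown as inhibition above about 50% in the replicate tests, limit read from the data, passing the limit was not always enough; inconclusive = probably only some replicates passing the limit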;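 note: agonist challenge used bursicon conditioned medium at about half maximal strength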
# SENP8 block-1: SENP8 (human) protease inhibition; recombinant SENP8, Nedd8 substrate fluorescence; inhibition, % at 20 µM; 360,000 compounds, 0.64% hits; in the data active = inhibition mostly above about 40%, no sharp cut-off; inactive = mostly below about 27%
# Target sequence (Q96LD8 whole entry, looked up): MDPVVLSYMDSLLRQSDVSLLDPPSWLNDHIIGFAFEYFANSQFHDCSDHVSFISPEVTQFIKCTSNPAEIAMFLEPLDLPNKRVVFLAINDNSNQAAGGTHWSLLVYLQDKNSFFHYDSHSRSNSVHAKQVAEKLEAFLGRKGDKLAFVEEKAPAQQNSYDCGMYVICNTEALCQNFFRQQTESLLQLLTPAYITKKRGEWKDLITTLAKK
# SENP7 block: SENP7 protease inhibition; recombinant SENP7, Z-RLRGG-aminoluciferin luminescence, 40 min; inhibition, % at 5 µM; Q9BQF6; 330,000 compounds, 1.5% hits;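 active = inhibition above about 50% at the single test dose, limit read from the data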
# SENP8 block-2: blocks the human protease SENP8 | Q96LD8 | purified SENP8, Z-RLRGG-aminoluciferin cleavage, luminescence | inhibition, % at 10 µM | 330,000 compounds, 1.2% hits; in the data active = inhibition above about 50%
# HSP90 confirm: confirmation of HSP90 inhibitors; shares compounds with HSP90 inh; rabbit reticulocyte lysate, luciferase refolding luminescence, 3 h; inhibition, % at 5.9 µM; 2,300 compounds, 64% hits; AID 1846; in the data active = inhibition above about 18%
# luciferase ctr: counter-screen for HSP90 inhibitors: inhibitors of firefly luciferase. inhibition, % at 5.9 µM. purified native firefly luciferase, luminescence. 2,300 compounds, 48% hits. shares compounds with HSP90 inh;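 active = inhibition above the mean inhibition of all tested sample wells plus 3 SD, cut at about 10% in these data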
# SENP8 confirm: confirmation of human SENP8 protease inhibitors. AID 488912. Recombinant SENP8, Z-RLRGG-aminoluciferin luminescence, 60 min. shares compounds with SENP7 block. inhibition, % at 12.5 µM. 6,200 compounds, 40% hits;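 active = mean inhibition across replicates above about 50%, limit read from the data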
# SENP6 confirm: confirmation of human SENP6 protease inhibitors | shares compounds with SENP7 block | recombinant SENP6, Z-RLRGG-aminoluciferin luminescence | inhibition, % at 12.5 µM | 6,200 compounds, 58% hits | AID 488915
# SENP7 confirm: human SENP7 inhibition, confirmed; shares compounds with SENP7 block; recombinant SENP7, Z-RLRGG-aminoluciferin luminescence, 40 min; inhibition, % at 12.5 µM; 6,200 compounds, 69% hits; AID 488917
# Casp3 SENP sel: caspase-3 inhibition (SENP selectivity assay); 6,200 compounds, 60% hits; purified caspase-3, Z-DEVD-aminoluciferin luminescence, 60 min; inhibition, % at 12.5 µM; AID 488918; shares compounds with SENP7 block;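 active = mean inhibition above about 50%, limit read from the data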
# Target sequence (P42574 28-227 limits assumed): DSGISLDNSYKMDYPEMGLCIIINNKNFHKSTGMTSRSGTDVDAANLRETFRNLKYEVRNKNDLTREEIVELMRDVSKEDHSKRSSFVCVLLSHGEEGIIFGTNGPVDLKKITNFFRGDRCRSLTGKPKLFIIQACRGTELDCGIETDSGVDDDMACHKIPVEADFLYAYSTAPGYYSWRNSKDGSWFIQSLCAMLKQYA
# Luc interf: luminescence interference (SENP counter-screen); shares compounds with SENP7 block; Pre-incubated SENP8/Z-RLRGG-aminoluciferin, luciferase luminescence interference; inhibition, % at 12.5 µM; 6,200 compounds, 39% hits; AID 488919;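 active = mean inhibition above about 50% when retested at one dose, limit read from the data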
# Hits are given with their value; - = inactive; ? = inconclusive; . = no result shown.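 Rule for the calls, unless noted: active = mean inhibition above about 50% in the one-dose retest (limit read from the data); inactive = the rest.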
SMILES,HSP90 inh,SENP6 inh,LGR2 inh,SENP8 block-1,SENP7 block,SENP8 block-2,HSP90 confirm,luciferase ctr,SENP8 confirm,SENP6 confirm,SENP7 confirm,Casp3 SENP sel,Luc interf
COc1ccc2c(c1OC)C(=O)OC2Nc1nc(-c2cc3ccccc3oc2=O)cs1 (stereo not drawn),64,96,-,-,91,90,-,-,91,95,88,94,86
CN(C)CC(=O)N[C@@H]1CC[C@@H](CC(=O)NCc2ccc(Cl)cc2)O[C@H]1CO,.,.,-,.,.,.,.,.,.,.,.,.,.
COc1cccc(C(=O)Oc2ccc(/C=N/Nc3ccc(C(=O)O)cc3)cc2OC)c1,22.2,51.7,-,-,-,-,48.4,30.9,56.8,-,65.7,-,-
CN(C)/C=C1\Oc2ccc3ccccc3c2C1=O,-,-,-,-,-,-,.,.,.,.,.,.,.
COc1ccccc1S(=O)(=O)N[C@@H]1C=C[C@@H](CC(=O)N2CCN(C)CC2)O[C@@H]1CO,.,.,-,.,.,.,.,.,.,.,.,.,.
Cc1ccc(NC(=O)c2cc3ccccc3oc2=N)cc1,55,58,89,-,90,-,20,31,-,-,-,-,-
C[C@H](CO)N1C[C@H](C)[C@@H](CN(C)S(=O)(=O)c2ccc(-c3ccccc3)cc2)OCc2cnnn2CCCC1=O,.,.,-,.,.,.,.,.,.,.,.,.,.
Oc1ccc(Br)cc1CNc1cccc2cccnc12,25,78,-,-,70,80,-,-,-,-,-,-,-
COc1ccc(NC(=O)N(CCO)Cc2cc3c(C)cc(C)cc3[nH]c2=O)cc1,-,-,.,-,-,-,.,.,.,.,.,.,.
COc1cc2oc3ccccc3c(=O)c2cc1OC,-,-,.,-,-,-,.,.,.,.,.,.,.
COc1ccc(N/C=C/C(=O)c2ccccc2)cc1,53.8,94.4,65.3,-,96.4,94.6,88.4,80.6,-,93.0,103.1,97.1,-
CCc1ccc(C(=O)Nc2nc3ccccc3[nH]2)cc1,80,96,92,-,97,94,90,85,56,76,86,84,-
Fc1ccc(-n2nnc(-c3cnc4ccccc4c3)n2)cc1,19,93,79,-,96,80,81,77,65,67,-,61,-
O=C(NCCN1CCCCC1)Nc1ccc(F)cc1,-,-,-,-,-,-,.,.,.,.,.,.,.
C[C@@H]1CN([C@H](C)CO)C(=O)c2cc(C#CCN(C)C)cnc2O[C@@H]1CN(C)Cc1ccc2c(c1)OCO2,.,.,-,.,.,.,.,.,.,.,.,.,.
CSc1nnc(NC(=O)c2ccc3c(c2)OCO3)s1,54,96,67,-,97,90,82,72,-,-,64,51,-
CCc1ccc(C(=O)/C=C/c2cnn(C)c2C)s1,35,54,.,-,-,-,26,52,-,-,-,-,-
Cc1cc(C)nc(Nc2nc(-c3ccccc3)cs2)n1,27.7,73.8,-,-,89.6,81.8,51.2,36.9,-,-,-,-,-
Cc1nn(-c2ccccc2)c(Cl)c1/C=N/NC(=O)c1[nH]ncc1Br,33.0,92.2,-,-,94.7,91.6,45.8,39.2,-,94.5,101.6,95.1,-
CC(C)C#Cc1cnc2c(c1)C(=O)N([C@H](C)CO)C[C@H](C)[C@H](CN(C)C(=O)c1cccnc1)O2,.,.,-,.,.,.,.,.,.,.,.,.,.
COCCNC(=O)CN(c1cc(Cl)ccc1OC)S(=O)(=O)c1ccc(C)c([N+](=O)[O-])c1,-,-,-,-,-,-,.,.,.,.,.,.,.
Oc1cccc(/C=N/Nc2ccc(Cl)nn2)c1,-,-,-,-,-,-,.,.,.,.,.,.,.
COc1ccc(OCC(=O)Nc2nccs2)cc1,31,-,66,-,83,62,60,39,78,79,95,93,79
CCCNC(=O)c1ccc(-c2nc3ccccc3s2)s1,22,89,.,-,87,84,68,60,-,86,99,55,-
COc1ccccc1N(/N=C1\Sc2ccccc2C1=O)C(C)=O,71,92,.,-,-,79,76,34,-,83,66,-,-
SMILES,HSP90 inh,SENP6 inh,LGR2 inh,SENP8 block-1,SENP7 block,SENP8 block-2,HSP90 confirm,luciferase ctr,SENP8 confirm,SENP6 confirm,SENP7 confirm,Casp3 SENP sel,Luc interf
C/C(=C\C(=O)c1ccc(C)cc1)Nc1ccc(N2CCOCC2)cc1,-,.,.,.,.,.,.,.,.,.,.,.,.
O=C(NCCCO)c1nc2ccccc2s1,-,-,.,-,-,-,.,.,.,.,.,.,.
Cc1cc(C(=O)COC(=O)c2ccccc2O)c(C)n1Cc1cccs1,82,92,.,-,95,93,86,84,93,98,101,93,51
C=CCn1c2ccccc2c(=O)c2cc(C#CC3(O)CCCCC3)ccc21,19,76,?,-,-,71,27,-,-,79,93,60,-
CC(C)(C)c1ccc(NC(=O)c2ccsc2)cc1,24,86,-,-,82,82,39,27,86,85,98,78,-
CC(=O)OCCN(C)c1cc(SC(C)C)c2nonc2c1[N+](=O)[O-],-,-,-,-,-,-,.,.,.,.,.,.,.
CCOc1ccc2nc(NC(=O)CSc3cn[nH]n3)sc2c1,19,67,-,-,-,-,25,14,-,-,50,-,-
CCOc1ccc(OCC(=O)Nc2nccs2)cc1,54,97,.,-,98,95,77,70,97,97,102,98,88
Cc1cccc(NC(=O)c2cc3ccccc3oc2=O)c1,20,88,-,-,97,64,33,13,-,-,-,-,-
COc1cc(C2NC(=S)NC3=C2CCc2ccccc23)cc(OC)c1OC (stereo not drawn),-,-,-,-,-,-,.,.,.,.,.,.,.
Cc1cccc(-c2noc(-c3ccc(Cl)cc3[N+](=O)[O-])n2)c1,-,-,-,-,-,-,.,.,.,.,.,.,.
Cc1cc(C(=O)COC(=O)c2ccc3c(c2)OCO3)c(C)n1Cc1cccs1,-,-,.,-,-,-,.,.,.,.,.,.,.
